Hsp90 Hop PPI: qHTS Assay for Disrupters of an Hsp90 Co-Chaperone Interaction. Hsp90 C-terminal peptide / TPR2A (Hop) interaction, human. AlphaScreen TPR2A-His6 binding biotin-Hsp90 C-terminal peptide. Potency, µM (series often up to 57 µM), without a hit: at the highest dose activity change, negative = inhibition. actives 0.44% (n = 71,000); active = well fitted curve in either direction with a large enough effect; inconclusive = small, poorly fitted or top-dose-only effect, or another doubt; note: % is set by controls: 0 for no effect and ±100 for the full control effect
HEK293 cAMP ctrl: qHTS Assay for Agonists of the Thyroid Stimulating Hormone Receptor: Activators of Intracellular cAMP Concentrations in Parental HEK 293; parental HEK293 CNG cAMP sensor, membrane potential fluorescence; Potency, µM (top dose mostly 57.1 µM), inactives show at the top dose activation, most hits filed as activators; actives 2.5% (n = 73,000); AID 938, 2007; note: % of control where 0% means no effect; nearly all actives have a fitted effect of over 55% in size
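Parental HEK 293 cells stably expressing a cAMP-gated CNG channel were loaded with membrane potential dye containing 100 uM RO 20-1724 for 60 min. Compound added for 30 min; depolarization read as fluorescence intensity at 590 nm.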
DNA Pol III inh: qHTS Assay for Inhibitors of DNA Polymerase III Holoenzyme System; Potency, µM (top dose mostly 57.1 µM), for the others: at the highest dose activity change, negative = inhibition; reconstituted DNA polymerase III holoenzyme replication, biochemical; actives 0.25% (n = 71,000); AID 603, 2007; note: % is set by controls: 0 for no effect and ±100 for the full control effect
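Reconstituted *E. coli* holoenzyme (0.35 nM Pol III, 1 nM beta, 154 nM SSB, 2 nM primase) was preincubated with compound for 15 min at RT. Synthesis on 1.4 nM ssM13Gori ran 35 min, then was stopped with PicoGreen/EDTA and read as dsDNA fluorescence.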
Tau fil binding: qHTS Assay for Tau Filament Binding; Microtubule-associated protein tau (Homo sapiens), P10636; recombinant tau filaments, thioflavin S fluorescence, 15 h; filaments grown with octadecylsulfate alongside compound; Potency, µM (titrated, usually from 57.1 µM), for inactives: at the top dose activity change, negative = inhibition; actives 2% (n = 71,000);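 note: % is set by controls: 0 for no effect and ±100 for the full control effect; actives lower thioflavin S fluorescence by blocking filaments or displacing dye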
Target sequence (P10636 whole entry, looked up): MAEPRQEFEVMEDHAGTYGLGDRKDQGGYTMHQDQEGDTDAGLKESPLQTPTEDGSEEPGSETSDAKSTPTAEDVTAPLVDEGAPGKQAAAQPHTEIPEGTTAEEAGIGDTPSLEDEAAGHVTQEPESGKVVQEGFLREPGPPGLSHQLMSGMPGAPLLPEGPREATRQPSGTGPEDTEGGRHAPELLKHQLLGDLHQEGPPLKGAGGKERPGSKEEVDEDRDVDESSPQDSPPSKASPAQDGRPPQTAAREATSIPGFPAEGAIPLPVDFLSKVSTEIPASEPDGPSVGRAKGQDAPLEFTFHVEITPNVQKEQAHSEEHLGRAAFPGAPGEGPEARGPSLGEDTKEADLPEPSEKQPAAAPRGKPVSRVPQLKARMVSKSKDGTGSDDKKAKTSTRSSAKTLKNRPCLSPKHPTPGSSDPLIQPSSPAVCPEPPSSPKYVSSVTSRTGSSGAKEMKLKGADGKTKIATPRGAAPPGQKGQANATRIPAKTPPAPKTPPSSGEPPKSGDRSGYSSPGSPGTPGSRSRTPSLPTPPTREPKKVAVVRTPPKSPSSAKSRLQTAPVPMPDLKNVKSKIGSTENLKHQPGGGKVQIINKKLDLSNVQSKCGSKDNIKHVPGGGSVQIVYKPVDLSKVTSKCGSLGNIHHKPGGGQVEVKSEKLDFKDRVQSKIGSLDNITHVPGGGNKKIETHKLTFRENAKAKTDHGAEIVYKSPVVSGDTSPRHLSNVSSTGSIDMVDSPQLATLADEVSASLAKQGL
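Assay mix: 1 uM His-tagged tau, 30 uM sodium octadecylsulfate, thioflavine S dye in HEPES/NaCl/DTT buffer. Compound is added prior to the inducer. Fluorescence after 15 h at 37 C.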
TSHR agonist: qHTS Assay for Agonists of the Thyroid Stimulating Hormone Receptor; Thyrotropin receptor (Homo sapiens), P16473; HEK293-CNG-TSHR cells (CNG channel as cAMP sensor), membrane potential dye, cAMP; Potency, µM (top dose mostly 57.1 µM), inactives show at the highest dose activation, actives largely listed as activators; actives 0.48% (n = 73,000); AID 926, 2007; active = well fitted activation curve with a large enough effect in the main read-out, with a control signal flat, not every such curve was filed as active; inconclusive = small, poorly fitted or top-dose-only effect, or a change in a side signal; inactive = no such curve, though single readings can be large or run the other way; % of control where 0% means no effect;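 note: the control signal comes from parental cells without the receptor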
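cAMP rise detected as CNG-channel membrane depolarization by fluorescent dye (emission 590 nm), 30 min after compound, following 60 min dye loading containing 100 uM RO 20-1724 at room temperature. Cells: TSHR/CNG HEK 293, with parental CNG HEK 293 as control.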
The depositor's hits bear a star; [ ] = another dose, or the depositor's remark. Rows were chosen to be rich in hits. Some 5.1% of all compounds tested hit in one or more screens of this group. Unless noted, calls come from the whole dose curve; as a rule, active = well fitted curve in the direction sought with a large enough effect; inconclusive = small, poorly fitted or top-dose-only effect, or another doubt; inactive = no such curve, though single readings can be large; an effect the other way counts as inactive or inconclusive. Potency is the fitted concentration of half-maximal effect.

What do the screens show for `NCCCCCc1nnc(SCc2cccc(Cl)c2)o1`?
Hsp90 Hop PPI: -1.2%; HEK293 cAMP ctrl: 18.3%; DNA Pol III inh: 1.3%; Tau fil binding: -1.5%; TSHR agonist: 1.1%

Results for CCOC(=O)c1ccc(NC(=O)CSc2nc3c(c(=O)n2CC)SC(C)C3)cc1 (stereo not drawn) ?
Hsp90 Hop PPI: -2.7%; DNA Pol III inh: -2.8%

Results for Cc1ccc(CNC(=O)[C@H]2C[C@@H]2[C@H](NP(=O)(c2ccccc2)c2ccccc2)c2ccccc2)c(F)c1F ?
Hsp90 Hop PPI: -1.2%; HEK293 cAMP ctrl: 18.4%; DNA Pol III inh: -8.5%; Tau fil binding: 61.5%; TSHR agonist: 9.7%

What do the screens show for `Cc1ccc(-c2nnn(CC(=O)N(Cc3cccs3)C(C(=O)NC3CCCC3)c3ccco3)n2)o1` (stereo not drawn)?
Hsp90 Hop PPI: -2.7%; HEK293 cAMP ctrl: 12.6µM*; DNA Pol III inh: 0.6%; Tau fil binding: 455.0%; TSHR agonist: inconclusive

What do the screens show for `CCN(C(=O)N(CC)c1ccccc1)c1ccccc1`?
Hsp90 Hop PPI: -4.2%; HEK293 cAMP ctrl: 15.8µM*; DNA Pol III inh: -2.3%; Tau fil binding: -16.5%; TSHR agonist: inconclusive

Results for CS(=O)(=O)c1nc(-c2ccco2)cc(C(F)(F)F)n1 ?
Hsp90 Hop PPI: 0.1%; HEK293 cAMP ctrl: 9.8%; DNA Pol III inh: -12.0%; Tau fil binding: 67.9%; TSHR agonist: 23.2%

Results for CC1(C)CNC(=O)c2sc(N3CCCCC3)nc2C1 ?
Hsp90 Hop PPI: -1.9%; HEK293 cAMP ctrl: 20µM*; DNA Pol III inh: 4.4%; Tau fil binding: -14.1%; TSHR agonist: inconclusive

How did COCc1cc(CN2CCCC2)c(O)c2ncccc12 do in these assays?
Hsp90 Hop PPI: 3.16µM*; HEK293 cAMP ctrl: 0.3%; DNA Pol III inh: -3.3%; Tau fil binding: -15.7%; TSHR agonist: -2.5%

Results for CC(=O)OC[C@@H]1O[C@@H](O/N=C2/C[C@@H](O)[C@@H](O)[C@@H]3[C@H]4C(=O)N(c5ccc(F)cc5F)C(=O)[C@@H]4CC[C@H]23)[C@H](OC(C)=O)[C@H](OC(C)=O)[C@@H]1OC(C)=O ?
HEK293 cAMP ctrl: -6.9%[11.4 µM]; TSHR agonist: -3.9%[11.4 µM]

How did CC1=CC(C#N)(C#N)C(C#N)(C#N)C(c2ccccc2)N1 (stereo not drawn) do in these assays?
Hsp90 Hop PPI: 3.16µM*; HEK293 cAMP ctrl: 7.9%; DNA Pol III inh: -4.8%; Tau fil binding: 182.7%; TSHR agonist: 0.5%

How did O=C(O)CSCCc1ccccc1 do in these assays?
Hsp90 Hop PPI: -0.9%[11 µM]; HEK293 cAMP ctrl: 12.1%[11.4 µM]; DNA Pol III inh: -3.8%[11.4 µM]; Tau fil binding: 5.6%[11.4 µM]; TSHR agonist: 1.5%[11.4 µM]

How did Cc1cccc(N(CC(=O)NC2CCCCC2)C(=O)c2c(C)noc2C)c1 do in these assays?
Hsp90 Hop PPI: 1.4%; HEK293 cAMP ctrl: 15.8µM*; DNA Pol III inh: 5.0%; Tau fil binding: -2.2%; TSHR agonist: inconclusive

What do the screens show for `Cc1ccc(-n2nnc3c(=O)n(Cc4cccc(C)c4)cnc32)cc1`?
Hsp90 Hop PPI: 0.8%; HEK293 cAMP ctrl: 12.4%; DNA Pol III inh: -5.4%; Tau fil binding: 87.5%

Results for CN(C)CCCN1c2ccccc2Sc2ccc(Cl)cc21 ?
Hsp90 Hop PPI: -12.0%[26 µM]; HEK293 cAMP ctrl: -5.2%[25.6 µM]; DNA Pol III inh: -11.5%[25.6 µM]; Tau fil binding: 5.01µM*; TSHR agonist: -16.9%[25.6 µM]

What do the screens show for `O=C(Nc1ccc(N2CCCCC2)c(C(=O)O)c1)c1ccco1`?
Hsp90 Hop PPI: -2.0%; HEK293 cAMP ctrl: 28.6%; DNA Pol III inh: 1.7%; Tau fil binding: 2.9%; TSHR agonist: -3.7%

How did COc1ccccc1NC(=O)Cn1nc(C(F)(F)F)c2c1CCCC2 do in these assays?
Hsp90 Hop PPI: 5.5%; HEK293 cAMP ctrl: 20µM*; DNA Pol III inh: 1.8%; Tau fil binding: -2.8%; TSHR agonist: inconclusive

How did CC(=O)c1cccc(NC(=O)Nc2ccc3c(c2)N(C)C(=O)CS3)c1 do in these assays?
Hsp90 Hop PPI: -3.2%; HEK293 cAMP ctrl: -1.6%; DNA Pol III inh: -0.4%; Tau fil binding: 15.8µM*; TSHR agonist: 5.2%

How did COc1cc(OC)cc([C@H](CNc2ncnc3c2ncn3[C@@H]2O[C@@H](CO)[C@H](O)[C@@H]2O)c2ccccc2C)c1 do in these assays?
Hsp90 Hop PPI: -16.4%; HEK293 cAMP ctrl: 3.7%; DNA Pol III inh: 1.7%; Tau fil binding: -2.0%

Source: PubChem BioAssay
